Bioassay records as filed in PubChem BioAssay.
An excerpt weighted towards active compounds, which were near 10% of everything screened.
GPT2 inhibitor: inhibitors of human GPT2 alanine aminotransferase; Q8TD30; Recombinant GPT2, coupled pyruvate oxidase/HRP Amplex Red fluorescence; Potency, µM (highest dose often 57.7 µM), hits mostly inhibitors; hit rate 0.25% among 100,000; AID 1671188; note: nearly all actives have a fitted effect of over 60% in size
Target sequence (Q8TD30 whole entry, looked up): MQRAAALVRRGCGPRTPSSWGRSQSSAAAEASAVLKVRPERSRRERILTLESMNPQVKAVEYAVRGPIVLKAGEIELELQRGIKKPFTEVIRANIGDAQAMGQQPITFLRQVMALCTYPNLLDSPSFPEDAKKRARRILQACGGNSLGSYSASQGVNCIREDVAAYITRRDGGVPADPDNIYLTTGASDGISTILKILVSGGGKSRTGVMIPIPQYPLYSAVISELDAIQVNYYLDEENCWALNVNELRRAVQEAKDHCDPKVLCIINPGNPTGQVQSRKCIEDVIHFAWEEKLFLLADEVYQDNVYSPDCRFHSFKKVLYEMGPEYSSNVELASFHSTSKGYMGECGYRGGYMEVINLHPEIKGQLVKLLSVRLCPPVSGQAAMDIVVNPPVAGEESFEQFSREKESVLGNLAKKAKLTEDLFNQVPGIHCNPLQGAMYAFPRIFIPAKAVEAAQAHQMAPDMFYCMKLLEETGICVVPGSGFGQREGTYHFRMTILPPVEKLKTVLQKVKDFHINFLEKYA
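Recombinant GPT2 (10ng/uL) with 250uM a-KG and 2mM L-alanine, 30 min at room temperature, in HEPES pH 7.5 buffer. Pyruvate detected by pyruvate oxidase/HRP/Amplex Red fluorescence after 30 min in the dark; AOA (50uM) as positive control.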
Luciferase inh: inhibitors of firefly (Photinus pyralis) luciferase | P08659 | purified P. pyralis luciferase, luminescence, biochemical | hit rate 2.5% among 76,000 | Potency, µM (series often up to 115 µM), hits mostly inhibitors | AID 1347043; note: nearly all actives have a fitted effect of over 65% in size
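FLuc 10nM, D-luciferin 10uM, ATP 10uM, Mg acetate 10mM, Tris acetate pH 7.5, Tween/BSA; cpd qHTS; enzyme added last; CCD luminescence.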
hNpr1 antagonist: antagonists of human natriuretic peptide receptor Npr1; hit rate 1.6% among 76,000; HEK293 hNpr1 GloSensor cGMP, ANP-stimulated luminescence; Potency, µM (doses to about 46.3 µM), hits mostly inhibitors; P16066; calls by dose curve; note: nearly all actives have a fitted effect of over 60% in size
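Compound pre-incubated 30 min at room temperature on GloSensor-loaded HEK293 cells stably carrying hNpr1 and the pGS-40F cGMP biosensor. Stimulation uses hNppA at 0.1 nM final; luminescence is taken at baseline and 20 min post-agonist.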
HEK293 tox: cytotoxic compounds in HEK 293 cells. HEK 293 viability, ATP luminescence (CellTiter-Glo), 48-72 h. Potency, µM (titrated, usually from 115 µM), hits mostly inhibitors. hit rate 6.6% among 94,000; note: nearly all actives have a fitted effect of over 60% in size
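Viability of HEK 293 cells, plated at 250 cells/well, was judged by cellular ATP after compound treatment for 48 or 72 hr. Luminescence was imaged 10 min after CellTiter-Glo addition at room temperature.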
3T3 cytotox: cytotoxic compounds in NIH 3T3 cells; hit rate 4.3% among 94,000; AID 1345082; Potency, µM (series often up to 96.7 µM), hits mostly inhibitors; NIH 3T3 viability, CellTiter-Glo ATP luminescence, 48-72 h; note: nearly all actives have a fitted effect of over 55% in size
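Luminescent ATP readout (CellTiter-Glo, 10 min RT) after 48 or 72 hr compound exposure of NIH 3T3 cells seeded at 400 cells/well in 1536-well format; quantitative HTS.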
Each line names hits and unclear results; the compound was inactive in the other large screens. Unless noted, calls come from the whole dose curve; as a rule, active = well fitted curve in the direction sought with a large enough effect; inconclusive = small, poorly fitted or top-dose-only effect, or another doubt; inactive = no such curve, though single readings can be large; an effect the other way counts as inactive or inconclusive.

O=C(Cc1c[nH]c2ncc(-c3ccccc3)cc12)NCC1CCOCC1	HEK293 tox 79µM, 3T3 cytotox inconclusive
O=C(CC[C@@H]1CNC(=O)[C@@H]2C[C@H](NCc3ccccn3)CN12)NCc1ccc(F)cc1	HEK293 tox inconclusive, 3T3 cytotox inconclusive
COc1cc(F)ccc1-c1cc(C(=O)NCCc2cnc[nH]2)c2c(c1)N(C)CCO2	HEK293 tox inconclusive, 3T3 cytotox 100µM
COCCN1CCN(C(=O)CC(c2ccccc2)c2ccc(Cl)cc2)CC1 (centres undefined)	HEK293 tox inconclusive
Cc1ccccc1-c1cnc2[nH]cc(CC(=O)Nc3ccccc3)c2c1	hNpr1 antagonist inconclusive, HEK293 tox inconclusive, 3T3 cytotox 40µM
COc1ccc(Nc2cnc3ccc(-c4ccc(F)cc4)nn23)cc1	GPT2 inhibitor inconclusive, HEK293 tox inconclusive, 3T3 cytotox inconclusive
O=C(CCn1cnnn1)N1CCCC(CCc2cccc(C(F)(F)F)c2)C1 (centres undefined)	GPT2 inhibitor inconclusive, HEK293 tox 18µM, 3T3 cytotox inconclusive
Oc1cccc(-c2cc(-c3ccncc3)c3cncn3c2)c1	HEK293 tox inconclusive, 3T3 cytotox inconclusive
N#Cc1ccc(C(=O)N2CCC(N3C(=O)[C@H]4CN(Cc5ccccc5)C[C@H]4C3=O)CC2)cc1	none (no result: Luciferase inh, hNpr1 antagonist)
O=C(NC1CCCN(c2ccc3nnc(-c4ccccc4)n3n2)C1)c1ccc(Cl)nc1 (centres undefined)	HEK293 tox 28µM, 3T3 cytotox inconclusive (no result: GPT2 inhibitor, Luciferase inh, hNpr1 antagonist)
Cc1ccc(-c2cn3c(n2)N(C(=O)c2cnn4cccnc24)CCC3)cc1	HEK293 tox 79µM
COc1cc(F)ccc1-c1cc2c(nc1-c1ccccc1)nc(C(=O)NCCN(C)C)n2C	HEK293 tox 32µM, 3T3 cytotox 20µM
COc1ccc(Cn2c(=O)c(C(=O)NCc3cccc(Cl)c3)nc3cccnc32)cc1	HEK293 tox inconclusive, 3T3 cytotox inconclusive (no result: Luciferase inh, hNpr1 antagonist)
CC(C)NC(=O)c1cc(-c2ccc(F)cc2)cn1C	none
COc1ccc(Nc2cnc3ccc(-c4ccccc4)nn23)cn1	GPT2 inhibitor inconclusive, Luciferase inh inconclusive, HEK293 tox 44.7µM, 3T3 cytotox 39.8µM
c1cc(-c2nc3c(c(NCc4cn5c(n4)SCC5)n2)CCNCC3)ccn1	HEK293 tox 20µM, 3T3 cytotox inconclusive
COCCN(C)C(=O)C(C)(C)Oc1nn(Cc2cccc(Cl)c2)c2ccccc12	HEK293 tox 89.1µM, 3T3 cytotox 79.4µM
COc1cc(NC(=O)c2cnc(-c3ccc(F)cc3)nc2-c2ccncc2)cc(OC)c1	HEK293 tox inconclusive, 3T3 cytotox inconclusive
COc1ccc(-c2cnc3[nH]cc(CC(=O)Nc4ccc(C(F)(F)F)cc4)c3c2)cc1	HEK293 tox inconclusive, 3T3 cytotox 45µM
CCc1c(-c2nc(C3CCOC3)no2)[nH]c2ccccc12 (centres undefined)	HEK293 tox inconclusive, 3T3 cytotox inconclusive
O=C(c1ccc(F)cc1)N1CCN(C(=O)c2nc3cccnc3n(CCc3ccccc3)c2=O)CC1	none (no result: Luciferase inh, hNpr1 antagonist)
O=C(CCc1ccnc(N2CCOCC2)c1)NCCN1CCc2ccccc2C1	none
CC(=O)c1ccc(NC(=O)N[C@H]2CO[C@H]3[C@@H]2OC[C@@H]3n2nnnc2Oc2ccc(-n3ccnc3)cc2)cc1	none
O=C(c1ccc(-n2cnnn2)cc1O)N1CCCC(CCc2ccc(F)cc2)C1 (centres undefined)	hNpr1 antagonist inconclusive, HEK293 tox 35µM, 3T3 cytotox inconclusive
O=C(COc1ccc(Cl)cc1)N1CCN(c2cc(-c3ccccc3)[nH]n2)CC1	HEK293 tox 89.1µM, 3T3 cytotox inconclusive
O=C(NCC1CN(CC2CC2)CC12CN(c1ccccc1)C2)c1ccccc1 (centres undefined)	HEK293 tox inconclusive, 3T3 cytotox 89µM
O=C(c1ccc2oc(-c3ccnc(Cl)c3)nc2c1)N1CCOCC1	HEK293 tox inconclusive, 3T3 cytotox 35µM (no result: Luciferase inh, hNpr1 antagonist)
CCc1nncn1C1CCN(S(=O)(=O)c2cccc(OC)c2)CC1	none
COCCn1c2c(c(=O)n1-c1ccccc1)CCN(C(=O)c1ccccc1)C2	3T3 cytotox inconclusive
COc1ccccc1CNC(=O)CNC(=O)c1cccc(-c2ccc(C(F)(F)F)cc2)c1	HEK293 tox 35µM, 3T3 cytotox inconclusive (no result: Luciferase inh, hNpr1 antagonist)
C1CC(COCCc2noc(C3CNC3)n2)CCO1	HEK293 tox 7.94µM, 3T3 cytotox 12.6µM
CCOC(=O)c1ccccc1NC(=O)CN1C(=O)NC(c2ccc(C)cc2)C2=C1COC2=O (centres undefined)	HEK293 tox 31.6µM, 3T3 cytotox inconclusive
Cc1nnc2ccc(N3CCN(C(=O)NC(C)C)CC3)nn12	none (no result: GPT2 inhibitor, Luciferase inh, hNpr1 antagonist)
COc1cccc(-c2cc3c(=O)n(CCNC(=O)c4ccc(C(C)(C)C)cc4)ccn3n2)c1	HEK293 tox inconclusive
CN1C[C@@H](NC(=O)c2ccc(F)cc2)C[C@H]1c1nc(-c2ccc3c(c2)OCO3)no1	HEK293 tox 79µM, 3T3 cytotox inconclusive
Cc1ccc(NC(=O)Cn2ccn3nc(-c4ccccc4)c(CO)c3c2=O)c(C)c1	HEK293 tox 45µM, 3T3 cytotox inconclusive
COc1cccc(-c2ccc(NC(=O)C3CCCN3Cc3cnn(C)c3)cc2)c1 (centres undefined)	HEK293 tox 44.7µM, 3T3 cytotox inconclusive
Cc1cccc(OCC(=O)N2CCC(N3C(=O)CCC3C(=O)NCc3ccccc3)CC2)c1 (centres undefined)	none (no result: Luciferase inh, hNpr1 antagonist)
CSc1ccc(-c2cccc(C(=O)NCCNC(=O)Nc3ccc(Cl)cc3)c2)cc1	HEK293 tox inconclusive, 3T3 cytotox inconclusive (no result: Luciferase inh, hNpr1 antagonist)
CN1C(=O)CC(C(=O)O)C12CCN(Cc1cccc(C(=O)O)n1)CC2 (centres undefined)	none
COc1ccc(C2Cn3cnc(C(=O)N4CCC(C(=O)NCC5CCCO5)CC4)c3CO2)cc1 (centres undefined)	none
CCN1c2cc(C(=O)Nc3cccc(OC(F)(F)F)c3)ccc2C(=O)N2CCCCCC21 (centres undefined)	HEK293 tox inconclusive, 3T3 cytotox 28µM
Cn1ncc2c(C(=O)NCCc3ccc(F)cc3)cc(-c3ccc(Cl)nc3)nc21	none (no result: Luciferase inh, hNpr1 antagonist)
COc1ccc(NC(=O)N2Cc3[nH]cnc3C[C@H]2c2nc(-c3ccccc3)no2)cc1	Luciferase inh 39.8µM, HEK293 tox inconclusive, 3T3 cytotox 31.6µM
